According to the supplement of paper PMC3842684:

Assays:
[1] = tested on: P. falciparum NF54-pfs16-GFP early (I-III) stage gametocytes; assay: relative % inhibition of viable gametocyte number; higher = more gametocytocidal; settings: stage: early (I-III) gametocyte, incubation 72 h
Procedure, shortened: (§1)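 Compound was tested in duplicate at 5 or 0.5 µM on magnet-isolated NF54 pfs16-GFP gametocytes, taken either early (I/IIa, day 2) or late (day 8) and plated at 10% parasitaemia, 0.1% haematocrit. Incubation ran 72 h at 37°C, 5% CO2, 5% O2, followed by overnight MitoTracker Red staining and confocal imaging. Relative inhibition, based on counts of elongated GFP objects with above-cut-off MitoTracker signal, was normalised to in-plate vehicle and positive-control wells.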

[2] = tested on: P. falciparum NF54-pfs16-GFP late (IV-V) stage gametocytes; assay: as above; settings: stage: late (IV-V) gametocyte, incubation 72 h
Procedure, shortened: as §1

Compound | relative % inhibition ([1]; 0.5 µM) [%] | relative % inhibition ([1]; 5 µM) [%] | relative % inhibition ([2]; 0.5 µM) [%] | relative % inhibition ([2]; 5 µM) [%]
O=C(Nc1ccc(Br)cc1)Nc1cccc(Cl)c1 | 20 | 26.8 | -8.75 | -6.59
O=C(NC1CCN(Cc2ccccc2)CC1)c1cc2nc(-c3ccc(Cl)s3)cc(C(F)(F)F)n2n1 | 3.66 | -15.9 | 21.4 | 25
O=C(NC1CCCC1)c1ccc(N2CCC(NCc3cccc(C(F)(F)F)c3)CC2)cc1 | 2.61 | 22.8 | 6.99 | 44.5
Cc1cc(Nc2cccc(F)c2)nc(NCc2ccccc2)n1 | 28.5 | 72.2 | 24.1 | 34.6
CCOC(=O)c1cnc2ccc(Cl)cc2c1NCCCN(C)C | 3.83 | 74.3 | -21.7 | -1.78
CCCC(c1nnnn1C1CCCCC1)N1CCN(C(=O)c2ccco2)CC1 (stereo not given) | 0.873 | -28.3 | -2.74 | 2.82
CCCc1c(CC)c(=N)c2ccccc2n1C | 25.1 | 19.6 | 7.6 | -7.96
CCC(O)c1ccc(Br)cc1NC(=O)c1cccc(Cl)c1 (stereo not given) | 3.28 | 93.3 | 12 | 28.6
CCN(CC)CCn1c(=N)n(CC(O)c2ccc(Cl)c(Cl)c2)c2ccccc21 (stereo not given) | 32.2 | 61.8 | 19.3 | 89.4
CCOc1cccc2sc(N(Cc3cccnc3)C(=O)C3CCCCC3)nc12 | 16.6 | 53.7 | -9.86 | 11.9
Brc1ccc(Nc2nc3ccccc3nc2Nc2ccc(Br)cc2)cc1 | 38.5 | 103 | 55.2 | 102
N#Cc1nc(Cc2cccc3ccccc23)oc1N1CCN(C(c2ccccc2)c2ccccc2)CC1 | -3.05 | 2.44 | 7.14 | 40.5
COc1ccc(C2=C(c3ccc(OC)cc3)C3(c4ccccc4)C(=O)C2(c2ccccc2)C2C(=O)N(c4ccc(C)cc4)C(=O)C23)cc1 (stereo not given) | 60.3 | 84.7 | 34.3 | 28.5
COc1ccc(N2CCN(C(CNC(=O)CC(C)(C)C)c3ccc4c(c3)OCO4)CC2)cc1 (stereo not given) | 31.4 | 24.4 | 42.2 | 25.6
CC1CN(C(=O)c2sc3ccccc3c2Cl)CC(C)O1 (stereo not given) | -11.1 | 1.13 | 6.08 | -5.12
O=C(Nc1ccc(F)c(Cl)c1)Nc1ccc(Cl)c(Cl)c1 | 6.15 | 98.2 | 18.8 | 30.3
CCCCCC(=O)N1c2ccccc2N=C2CC(c3ccc(OC)c(OC)c3)CC(O)=C2C1c1ccc(C(F)(F)F)cc1 (stereo not given) | 50.6 | 76.3 | 32.8 | 60.6
COc1cc(C(=O)Nc2ccc(-c3nc4ccccc4[nH]3)cc2)cc(OC)c1OC | 22.1 | 42.1 | 20.5 | 9.54
Cc1cc(N(C)C)nc(Nc2ccc(NC(=O)Nc3ccccc3)cc2)n1 | 24.5 | 8.02 | 24 | 1.55
Nc1ccc(-c2nc3cc(Oc4ccc(Oc5ccc6[nH]c(-c7ccc(N)cc7)nc6c5)cc4)ccc3[nH]2)cc1 | 13.7 | 98 | 13.4 | 32.9
